The list is a sample of the results.
aSyn 5UTR act = Activators via SNCA 5'UTR binding, MLPCN. alpha-synuclein 5'UTR reporter, activators screen. AID 1814. activity score, % (tested at 7.5 µM), hits read low. actives 7.1% (n = 300,000); in the data active means activity score below about -60%
The depositor's hits bear a star.

SMILES | aSyn 5UTR act
Cc1ccc2c(CN(C)Cc3cccc(F)c3)cc(=O)oc2c1 | -124*
Nc1ccccc1-c1nnc(-c2ccccc2N)n1N | -113*
COc1ccc(Nc2nc3ccccc3n2C)cc1 | -101*
COc1ccccc1N1CCN(/N=C/c2cccc(Cl)c2)CC1 | -196*
O=c1c(/C=C(\O)c2ccc(F)cc2)nc2ccccc2n1-c1ccccc1 | -130*
CCC(=O)N1CCN(c2ccc(NC(=O)c3ccc([N+](=O)[O-])o3)cc2Cl)CC1 | 77
C(=C\c1nc(N2CCCCCC2)c2ccccc2n1)/c1ccccc1 | -71*
COc1ccc(C2CC(c3ccc(C)o3)=NN2C(C)=O)cc1 (stereo not drawn) | -128*
O=C(Nc1ccc2nc3n(c(=O)c2c1)CCCC3)c1cccc(F)c1 | -82*
O=C(COc1ccccc1)Nc1ccc(N2CCCCC2)cc1 | -74*
O=C(Nc1cc2cc([N+](=O)[O-])ccc2oc1=O)c1cccs1 | -76*
Fc1ccc(-n2nnc(-c3ncc[nH]3)n2)cc1 | -126*
CCOc1ccc(NCC(=O)N/N=C/C=C/c2ccccc2)cc1 | -84*
Cc1ccc(C(=O)NC2CCC(C)CC2)s1 (stereo not drawn) | -92*
C=CCc1cccc(/C=N/NC(=O)CNc2ccccc2)c1O | 74
Cc1ccc(Nc2nnc(SCC3CCCCO3)s2)cc1 (stereo not drawn) | -137*
Cc1cccc(Nc2nc3ccccc3s2)c1C | -181*
COc1cccc(C(=O)N/N=C(\C)c2ccc(NC(=O)Cc3ccccc3)cc2)c1OC | -88*
Cc1ccc(SCn2nnc3ccccc3c2=O)c(C)c1 | -147*
CCCCOc1ccc(-c2nc(SCC(N)=O)n[nH]2)cc1 | -114*
Cc1nc2ccc(NC(=O)c3ccc(Br)o3)cc2s1 | -186*
Cc1cc(NC2CCCC2)n2ncc(-c3ccccc3)c2n1 | 60
CCOc1cccc(C=Nc2cc(C)cc(C)c2O)c1O | -85*
N#CC1=C(N)N2C(=C(C#N)C1c1cccc(Br)c1)Nc1ccccc12 (stereo not drawn) | 60
COc1cc2[nH]c(C(=O)Nc3ccc(F)cc3)cc2c(OC)c1OC | -229*
SMILES | aSyn 5UTR act
O=C(Nc1nc(-c2ccc(Cl)cc2)cs1)C1=COCCO1 | -109*
Cn1ccs/c1=N\C(=O)Nc1ccccc1 | -128*
Cc1cccc2c1-c1sc(C(=O)Nc3cccnc3)cc1CO2 | -118*
CC(=O)Nc1cccc(NC(=O)c2ccc3[nH]c(C)c(C)c3c2)c1 | -107*
COC(=O)CSc1nc2cc3c(cc2cc1C#N)OCO3 | -201*
COc1ccc2c(c1OC)C(=O)N1C(C(=O)O)Cc3c([nH]c4ccccc34)C21 (stereo not drawn) | -66*
CC(C)(C)c1csc(NC(=O)c2ccccc2O)n1 | -141*
Cc1ccc(N=Nc2c(O)[nH]c3ccc(F)cc23)cc1 | -137*
N=c1ccn(CC(=O)c2ccc(-c3ccccc3)cc2)cc1 | 110
COc1cccc(C(=O)N=c2sc3c(C)ccc(OC)c3n2C)c1 | -209*
Cc1cnc(NCCc2ccccc2)s1 | -63*
O=C(CC(Nc1ccccc1)C(=O)O)c1ccccc1 (stereo not drawn) | -124*
COc1cccc(-c2ncc3ccccn23)c1 | -124*
O=C1CCCCC/C1=N/Nc1ccc(OCc2ccccc2)cc1 | -74*
O=C(Nc1ccc(Cl)c(Cl)c1)c1ccc(Cn2cc(Cl)cn2)cc1 | -120*
c1ccc(CCn2nnc3ccccc32)cc1 | -138*
CCOC(=O)c1nn(-c2ccc(C)cc2)cc1C(=O)c1ccccc1 | -120*
COc1ccc(OCc2nc3ccccc3[nH]2)cc1 | -113*
Cc1cc(NC(=O)CSc2nc3ccccc3c(=O)n2C2CCCC2)no1 | 86
Cc1cccc(NC(=O)c2n[nH]c([N+](=O)[O-])c2Br)c1C | -62*
Cc1ccc(N/C=C(/C#N)c2ccsc2)cc1 | -175*
COc1ccc(C(=O)Nc2ccccc2C(=O)N/N=C/c2ccco2)cc1 | -79*
N#Cc1nc(/C=C/c2ccccc2)oc1NCCCN1CCOCC1 | -82*
Cc1ccc(-n2nc(C)c3c2OC(N)=C(C#N)C3c2ccc(F)cc2)cc1 (stereo not drawn) | -75*
O=C(CSc1n[nH]c(-c2ccccn2)n1)Nc1ccccc1 | 57
SMILES | aSyn 5UTR act
Cc1nc(Nc2nc(-c3ccccc3)cc(=O)[nH]2)nc2ccccc12 | -120*
COc1cc(CN2CCCCC2)ccc1OCc1ccccc1 | -65*
CC1Cc2ccccc2N1c1ncnc(N)c1[N+](=O)[O-] (stereo not drawn) | 69
CC1(C)NC(=O)N(CCCOc2ccc(Br)cc2Cl)C1=O | -148*
CC(C)(C)c1ccc(C(=O)O/N=C(\N)c2ccccn2)cc1 | 94
c1ccc(-c2noc(C34CC5CC(CC(C5)C3)C4)n2)nc1 | -209*
Cc1cc(O)c(C2=Nc3ccccc3SC(c3ccc(Cl)cc3)C2)c(=O)o1 (stereo not drawn) | -261*
Cc1nc(-c2ccc(C(=O)Nc3cccc(Br)c3)cc2)cs1 | -143*
CCOc1ccc(C(=O)Nc2nnc(S(=O)(=O)N(C)Cc3ccco3)s2)cc1 | -139*
O=C(C1CCCN1S(=O)(=O)c1cccc2nsnc12)N1CCN(c2ccccc2)CC1 (stereo not drawn) | -63*
CCCC(=O)c1ccc(-c2ccccc2)cc1 | -70*
O=C(NCc1cccnc1)Nc1ccc(Br)cc1 | -79*
Cc1cc(Cl)c2oc(C(=O)N3CCN(c4cccc(C)n4)CC3)c(C)c2c1 | -127*
COc1ccc(NC(=O)Nc2ccc(C(C)C)cc2)cc1 | -75*
COc1cccc(NC(=O)c2ccc(OC(F)(F)F)cc2)c1 | -153*
O=C(c1cc2c(=O)n3ccccc3nc2s1)N1CCOCC1 | -98*
COC(=O)[C@H](Cc1ccccc1)NC(=O)c1cc(COc2c(F)cccc2F)on1 | -85*
O=C(CC(=O)c1ccccc1O)c1ccc(F)cc1 | -75*
N#Cc1ccsc1NC(=O)COC(=O)c1ccc2ccccc2c1 | -203*
COc1ccc(-c2noc(-c3cccs3)n2)cc1OC | -174*
CCC(=O)NC(=S)Nc1ccc2oc(-c3ccc(OC)cc3)nc2c1 | -169*
CC1(C)CNC(=O)c2sc(NC(=O)c3ccccc3)nc2C1 | -155*
COc1ccc(OC)c(/C=N/N(C)c2ccccc2)c1 | -187*
O=C(NC(=S)Nc1ncc(Br)cc1Br)c1ccccc1 | -153*
O=C(Nc1ccc(-c2cn3c(n2)SCC3)cc1)c1ccc2c(c1)OCO2 | -87*
SMILES | aSyn 5UTR act
c1coc(-c2nnc(NC3=NCCC3)o2)c1 | -70*
N#C/C(=N\Nc1ccc([N+](=O)[O-])cc1)C(=N)N1CCOCC1 | -109*
Cc1cccc(NC(=O)c2cnc3sccn3c2=O)c1C | -124*
O=S1(=O)N=C(Nc2ccc(N3CCOCC3)c(Cl)c2)c2ccccc21 | -193*
CCOCCCNc1ccc(-c2ccccc2)nn1 | -159*
N/C(=N\O)c1ccc(N2CCN(c3ncccc3C(F)(F)F)CC2)nc1 | -98*
CC1CCCN(C(=O)COC(=O)c2n[nH]c3ccccc23)C1 (stereo not drawn) | -140*
CCCC(=O)c1ccc(N2CCCCC2)c(F)c1 | -126*
Nc1nc2c(C(=O)N3CCOCC3)nnn2c2ccccc12 | -66*
C=CCNC(=O)CCc1nnc(C2(c3ccc(Cl)cc3)CCC2)o1 | -120*
Cc1nnc(NC(=O)c2oc3ccccc3c2C)s1 | -83*
COc1ccc(-c2nnc(SCC(=O)Nc3cc(F)ccc3C)o2)cc1 | -161*
Cc1cccc(NC(=O)NCc2ccc3c(c2)OCO3)c1 | -67*

Compound activity as filed in PubChem.
